Test results: article PMC13541613, “GHT-SELEX demonstrates unexpectedly high intrinsic sequence specificity and complex DNA binding of many human transcription factors”

Columns and labels:
Assay in all cases: HT-SELEX; 20 mM HEPES pH 7, 140 mM KCl, 5 mM NaCl, 1 mM K2HPO4, 2 mM MgSO4, 100 uM EGTA, ZnSO4, 0.1% Tween20; room temperature, 1 h; high values mean tight binding
Settings in all cases: protein: ivt; tags: eGFP (N-terminal); dsDNA, one strand shown
ZNF721 full-length = ZNF721 full-length (Homo sapiens, UniProt Q8TF20-2 1-923)
Outline: (§1)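 A tagged transcription factor, either full-length or its DNA-binding-domain fragment, was made in HEK293 lysate or cell-free extract, immobilised on beads and incubated with a randomized 40-base DNA library for 1 h at room temperature in HEPES/KCl low-stringency buffer containing Tween20. Washed beads were heat-eluted, and the bound DNA was PCR-amplified over successive cycles and Illumina-sequenced at ~3 million 60 bp reads per sample. The binding signal is the relative k-mer count in selected reads, where a higher value means tighter binding.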

ZNF721 DBD1 = ZNF721 DBD1 (Homo sapiens, UniProt Q8TF20-2 29-461)
Outline: as §1

ZNF721 DBD2 = ZNF721 DBD2 (Homo sapiens, UniProt Q8TF20-2 395-923)
Outline: as §1

Sequence of ZNF721 DBD1 (Q8TF20 17-449): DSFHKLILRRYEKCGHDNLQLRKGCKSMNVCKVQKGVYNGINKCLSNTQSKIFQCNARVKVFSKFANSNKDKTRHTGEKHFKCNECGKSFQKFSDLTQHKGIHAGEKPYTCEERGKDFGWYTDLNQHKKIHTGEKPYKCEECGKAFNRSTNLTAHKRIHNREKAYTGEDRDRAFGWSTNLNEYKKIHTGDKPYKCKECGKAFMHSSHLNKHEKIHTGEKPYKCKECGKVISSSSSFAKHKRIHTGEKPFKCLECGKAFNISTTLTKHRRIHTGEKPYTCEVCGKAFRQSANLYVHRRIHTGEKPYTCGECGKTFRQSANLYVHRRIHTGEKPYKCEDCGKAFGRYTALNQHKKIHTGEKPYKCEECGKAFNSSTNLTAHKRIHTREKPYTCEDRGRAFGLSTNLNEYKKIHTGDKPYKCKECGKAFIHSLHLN
Sequence of ZNF721 full-length (Q8TF20 other isoform, or with tags, fused parts or gaps): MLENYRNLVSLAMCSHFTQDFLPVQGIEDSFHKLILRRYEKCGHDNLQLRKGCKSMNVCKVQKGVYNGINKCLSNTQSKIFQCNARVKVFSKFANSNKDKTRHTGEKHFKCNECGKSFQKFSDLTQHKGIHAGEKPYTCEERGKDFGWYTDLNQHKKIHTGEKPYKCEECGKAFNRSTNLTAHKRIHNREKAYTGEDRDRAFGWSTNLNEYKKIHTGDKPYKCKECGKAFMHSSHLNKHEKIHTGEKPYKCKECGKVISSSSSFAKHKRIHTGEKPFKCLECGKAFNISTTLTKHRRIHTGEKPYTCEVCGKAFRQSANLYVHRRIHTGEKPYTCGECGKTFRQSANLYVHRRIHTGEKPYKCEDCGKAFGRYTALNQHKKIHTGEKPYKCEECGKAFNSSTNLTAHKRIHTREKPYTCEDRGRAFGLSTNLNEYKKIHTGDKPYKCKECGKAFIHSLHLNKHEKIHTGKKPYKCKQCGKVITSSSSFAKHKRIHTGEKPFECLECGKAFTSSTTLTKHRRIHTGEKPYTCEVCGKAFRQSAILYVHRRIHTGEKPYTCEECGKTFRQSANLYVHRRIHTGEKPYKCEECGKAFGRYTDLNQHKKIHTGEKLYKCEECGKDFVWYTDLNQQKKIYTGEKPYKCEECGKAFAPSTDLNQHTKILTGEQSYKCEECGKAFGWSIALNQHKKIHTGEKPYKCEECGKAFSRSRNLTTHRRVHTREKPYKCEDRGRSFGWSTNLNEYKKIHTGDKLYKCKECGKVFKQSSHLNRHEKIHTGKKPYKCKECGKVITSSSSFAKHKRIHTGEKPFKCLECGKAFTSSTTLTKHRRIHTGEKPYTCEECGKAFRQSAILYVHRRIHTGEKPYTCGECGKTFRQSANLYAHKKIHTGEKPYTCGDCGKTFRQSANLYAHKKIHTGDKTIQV
Sequence of ZNF721 DBD2 (Q8TF20 383-911): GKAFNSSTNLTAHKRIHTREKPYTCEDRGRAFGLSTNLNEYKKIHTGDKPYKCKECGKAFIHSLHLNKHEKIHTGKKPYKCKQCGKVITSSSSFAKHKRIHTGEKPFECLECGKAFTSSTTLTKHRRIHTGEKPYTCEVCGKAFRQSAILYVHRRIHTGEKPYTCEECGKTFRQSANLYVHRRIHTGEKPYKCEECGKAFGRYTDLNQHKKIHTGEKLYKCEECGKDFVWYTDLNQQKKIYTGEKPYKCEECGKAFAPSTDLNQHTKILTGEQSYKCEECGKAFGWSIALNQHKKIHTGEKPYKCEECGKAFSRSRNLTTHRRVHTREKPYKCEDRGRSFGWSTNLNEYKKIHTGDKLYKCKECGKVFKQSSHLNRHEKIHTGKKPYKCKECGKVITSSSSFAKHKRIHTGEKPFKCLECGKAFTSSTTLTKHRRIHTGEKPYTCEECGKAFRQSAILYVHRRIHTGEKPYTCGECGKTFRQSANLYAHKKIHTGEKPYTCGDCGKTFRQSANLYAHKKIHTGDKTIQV

Sequence | binding signal (ZNF721 full-length) [relative 10-mer count] | binding signal (ZNF721 DBD1) [relative 10-mer count] | binding signal (ZNF721 DBD2) [relative 10-mer count]
CCCCCCCCTC | 0.167 | 0.00619 | 0.00324
CGCCCTCCCC | 0.172 | 0.0066 | 0.00252
CCACTCCCCC | 0.12 | 0.00436 | 0.00144
CCCTGCCCCC | 0.166 | 0.00642 | 0.00264
AAAAGCAGCC | 0.136 | 0.00261 | 0.112
AGGGGGGTGG | 0.157 | 0.00835 | 0.00407
CGCTTCTTTC | 0.12 | 0.081 | 0.0018
CCACACCCCC | 0.201 | 0.00738 | 0.00276
CAGAAAAAAG | 0.147 | 0.0308 | 0.0475
CCTACCCCCC | 0.127 | 0.00555 | 0.00707
CCCGCCCTCC | 0.158 | 0.00803 | 0.0018
CCCCGCCCAC | 0.202 | 0.00771 | 0.00407
ACACTTCATA | 0.548 | 0.649 | 0.00144
ACCCCACCCC | 0.277 | 0.0101 | 0.00324
CCACCCCAAC | 0.162 | 0.00601 | 0.00659
CCCCCTCCGC | 0.124 | 0.00725 | 0.00372
CCAACCCCCA | 0.13 | 0.00486 | 0.00168
CAAAAAAGCA | 0.259 | 0.00725 | 0.17
AAAAAAAGAA | 0.104 | 0.00867 | 0.0321
AAAAAAGCTA | 0.489 | 0.222 | 0.00276
GAAAAAAACA | 0.2 | 0.00289 | 0.165
CACCCCGCCC | 0.205 | 0.00656 | 0.003
CCCGCCCCCG | 0.13 | 0.00482 | 0.00144

Sequence | binding signal (ZNF721 full-length) [relative 10-mer count] | binding signal (ZNF721 DBD1) [relative 10-mer count] | binding signal (ZNF721 DBD2) [relative 10-mer count]
AAAAAAGGTA | 0.109 | 0.00752 | 0.0674
TCCCACCCCA | 0.147 | 0.00564 | 0.00372
TAAAAAAACA | 0.162 | 0.00234 | 0.134
CCACCCTCAC | 0.103 | 0.00427 | 0.00791
CCCCCCTGCC | 0.121 | 0.00399 | 0.00168
CACCCTACCC | 0.107 | 0.00408 | 0.00491
CCCGCCGCCC | 0.194 | 0.00532 | 0.00192
ACCCCCCAAC | 0.103 | 0.00321 | 0.00407
GCCCCACCCA | 0.13 | 0.00404 | 0.00515
CCCCGCTCCC | 0.139 | 0.0044 | 0.00108
CCTCCCTCCC | 0.179 | 0.00931 | 0.00479
AGCTATACCA | 0.14 | 0.0816 | 0.003
ATGGGTGGGG | 0.109 | 0.00427 | 0.00372
AAAAGCTATC | 0.233 | 0.129 | 0.00168
GGTGGTGGGA | 0.157 | 0.00784 | 0.00455
ACCCCGACCC | 0.102 | 0.00284 | 0.0012
ACCCCCCCCA | 0.154 | 0.005 | 0.00276
CCCACTCCCC | 0.155 | 0.00656 | 0.00372
GCCCACCACC | 0.17 | 0.00688 | 0.00336
CAACAAAGCA | 0.126 | 0.00101 | 0.145
CGCCTCCCCC | 0.126 | 0.0061 | 0.00336
CCCACCCACG | 0.141 | 0.00472 | 0.00551
CCACCCGCCA | 0.108 | 0.00445 | 0.00491
